Reference: PubChem BioAssay AID1233 (SRMLSC, 2008)
Entries with a potency or affinity are not part of this list. Active and inactive are the calls of the source.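 How the source made its calls: active means a dose-response curve fit returns a half-maximal inhibitory concentration, extrapolated values included; inactive means the fit returns no such concentration.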

biological target: HMG-CoA reductase [Enterococcus faecalis] (UniProt Q9FD70); experiment: class II HMG-CoA reductase inhibition potency – biochemical, Enterococcus faecalis, confirmation (AID 1233);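 further: 0% = full reaction carrier wells and 100% = background wells lacking mevalonate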; settings: purified E. faecalis HMGR, NADPH absorbance 340 nm kinetics; series mostly up to 100 µM; inhibition: at the top concentration

inhibition, inactive:
Cc1ccc(NC(=O)NC2CCCCC2)cc1S(=O)(=O)N1CCOCC1 1.4%
COc1ccc(C)cc1NC(=O)COC(=O)C1CCN(C(=O)c2ccc(Cl)cc2)CC1 -3.39%
CC(=O)c1ccc(NC(=O)c2ccc(NC(=O)CCS(=O)(=O)c3cccs3)cc2)cc1 -2.59%
O=C(CN1CCN(c2ncc(C(F)(F)F)cc2Cl)CC1)NC(=O)NCc1ccccc1 0.06%
CC(C)(C)OC(=O)N1CCC[C@H]1c1nnc(SCc2ccccc2F)o1 -1.4%
COC(=O)c1ccccc1NC(=O)NCc1ccco1 -2.25%
O=C1CC(c2ccccc2)CC2=C1CN(C1CCCCC1)CN2 (configuration not stated) -1.51%
O=C(Nc1cccc(S(=O)(=O)N2CCCCCC2)c1)c1ccc2ccccc2n1 -2.66%
CC(=O)Nc1ccc(C(=O)CSc2nnc(Cc3ccccc3)o2)cc1 -5.67%
COC(=O)C(C(=O)OC)c1ccc(N)cc1 0.61%
CCCSc1nnc2n(N)c(=O)c3ccccc3n12 -3.93%
CCOc1cc(N2CCOCC2)c(OCC)cc1NC(=O)CC12CC3CC(CC(C3)C1)C2 -4%
CCN1CCN(CCC(=O)Nc2ccc3c(c2)OCO3)CC1 -5.86%
CN(C(=O)COc1ncnc2c1cnn2-c1ccccc1)C1CCCCC1 -1.4%
S=C1NCCc2ccc(Cl)cc2C1c1ccccc1 (configuration not stated) -3.66%
O=C1NCCCC1C(=O)Nc1ccccc1C(F)(F)F (configuration not stated) -6.64%
CCC(=O)N/N=C(\C)CC(=O)Nc1ccccc1-c1ccccc1 1.25%
Cc1cc(=O)[nH]c(SCCOc2ccc3c(c2)CCC3)n1 -3.48%
Cc1cccc(S(=O)(=O)Nc2ccc(-c3cn4ccccc4n3)cc2)c1 -5.01%
Cc1cccc(N/N=C(\C#N)S(=O)(=O)C(C)(C)C)c1 -3%
COc1ccc(NCc2nnc(SCCN3CCCCC3)n2-c2ccc(C)cc2)cc1 -4.43%
COCCCNC(=O)CCCC(=O)NCCCOC -2.96%
S=c1[nH]c2cc(Cl)ccc2s1 -0.06%
CN(CCOC(=O)c1cccc(Br)c1)C(C)(C)C -4.97%
Cc1c(NC(=O)CN2C(=O)c3ccccc3S2(=O)=O)c(=O)n(-c2ccccc2)n1C 1.92%
C=CCN1CCN(C(c2cc(OC)ccc2OC)c2nnnn2CC2CCCO2)CC1 (configuration not stated) 0.95%
CN(C(=O)c1cc2ccccc2oc1=O)C1(C)CCS(=O)(=O)C1 (configuration not stated) -3.33%
CC(C)OC(=O)NC(C)(C)COC(=O)Nc1cccc(Cl)c1 -4.08%
CCc1c(C)nc2c(C#N)c(C)[nH]n2c1=O 0.91%
O=C(O)CCCCCCC1C(=O)NC(=O)N1CCC(O)C1CCCCC1 (configuration not stated) -3.19%
CC(C)OCP(=O)(c1ccccc1)c1ccccc1 -1.06%
COc1cc(C)nc(Oc2ccc(OCCOc3ccccc3)nn2)n1 -3.5%
N#CC(=C1CCCC1)c1nc(-c2ccc(Cl)cc2)cs1 9.54%
COc1cc2c(cc1OC)C(C(=O)Nc1ccc3c(c1)OCCO3)C(c1cccnc1)N(C)C2=O (configuration not stated) -2.25%
O=C(CC(=O)NN=C1CCCCCC1)NCc1cccnc1 -5.13%
COc1ccc(/C=C/C(=O)NCCNC(=O)c2ccccc2)cc1OC 0.2%
COc1ccc(-c2nn(-c3ccccc3)cc2/C=N/Nc2cccc(C(=O)O)c2)cc1 3.14%
